Data from PubChem BioAssay (NCATS).
Records with an inconclusive call do not appear. Active and inactive are the calls of the source. Unless noted, calls come from the whole dose curve; as a rule, active = well fitted curve in the direction sought with a large enough effect; inconclusive = small, poorly fitted or top-dose-only effect, or another doubt; inactive = no such curve, though single readings can be large; an effect the other way counts as inactive or inconclusive.

Legend:
[1] = qHTS Assay for Lipid Storage Modulators (AID 1519; calls by dose curve; for activity change, negative = inhibition: % is set by controls: 0 for no effect and ±100 for the full control effect); conditions: Drosophila S3 cells, BODIPY lipid droplet/cell ratio, laser cytometry, cells loaded with oleic acid
Method in brief: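 Cells seeded at 5,000 per well were treated with compounds over a concentration series and loaded with oleic acid (400 uM, as added). Lipid droplet fluorescence (488 nm excitation, 500-530 nm channel) was read by laser-scanning cytometry and normalized to 20 uM Triacsin C.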

[2] = Validation of Assay for Modulators of Lamin A Splicing (AID 1459; active = well fitted curve in the direction sought with a large enough effect in the signal ratio; the % refers to the signal ratio;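 note: cells exposed to compound for two days before reading; 0% is about no effect; ratio rise marks activators and ratio drop marks inhibitors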); conditions: Lamin A splicing dual RFP/GFP fluorescence reporter; series mostly up to 9.22 µM
Method in brief: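 Splicing correction read as GFP (500-530 nm) over DsRed2 (575-640 nm) object intensity after 48 h compound exposure of reporter HeLa S3 clones (600 cells/well, 2% FBS medium); ancitabine and cycloheximide titrations, 0.5% DMSO as vehicle.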

[3] = molecular target: DNA repair nuclease/redox regulator APEX1 (Homo sapiens) (UniProt P27695); experiment: qHTS Validation Assay for Inhibitors of the Human Apurinic/apyrimidinic Endonuclease 1 (APE1) (AID 1705;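 note: TAMRA fluorescence gain over two minutes as APE1 cuts a quenched THF abasic duplex; % is set by controls: 0 for no effect and ±100 for the full control effect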); conditions: purified APE1 endonuclease activity, fluorescence, titration; series mostly up to 57.1 µM
Method in brief: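 Activity read as rising fluorescence (598 nm emission, 525 nm excitation) from incision of a TAMRA/BHQ-2 duplex carrying a THF abasic site (50 nM). Compound and enzyme sat 15 min at RT before substrate start; signal change between first and third 60-s reads.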

[4] = Counterscreen for APE1 Inhibitors: Fluorescent Dye Displacement Validation Assay (AID 1707); conditions: fluorescent dye displacement from DNA; series mostly up to 57.1 µM;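 note: plate controls were ThO with dsDNA and no compound for no effect and ThO without dsDNA for full effect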
Method in brief: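 Loss of Thiazole Orange fluorescence marks promiscuous DNA binders. The dye (250 nM) is mixed with 50 nM abasic-site dsDNA in pH7.5 Tris buffer containing MgCl2, then compounds are added and emission is read once.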

[5] = molecular target: Endonuclease 4 (Escherichia coli (strain K12)) (UniProt P0A6C1); experiment: Counterscreen for APE1 Inhibitors: qHTS Validation Assay for Inhibitors of Endonuclease IV (AID 1708); note: % is set by controls: 0 for no effect and ±100 for the full control effect; conditions: E. coli endonuclease IV, DNA cleavage fluorescence; series mostly up to 57.1 µM
Method in brief: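 Conditions: 2 nM enzyme, 50 nM TAMRA/BHQ-2 substrate, pH 7.5 Tris buffer with 2 mM MgCl2, RT. Compound preincubation 15 min; readout three fluorescence reads 60 s apart, third-minus-first.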

[6] = qHTS for differential inhibitors of proliferation of Plasmodium falciparum line 7G8 (AID 1815); conditions: Plasmodium falciparum 7G8 proliferation inhibition; series mostly up to 28.7 µM;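 note: parasite growth measured after three days of incubation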; note: potency is the fitted concentration of half-maximal effect;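 for activity change, negative = inhibition: plate controls were vehicle wells for no effect and reference inhibitor wells for full effect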
[7] = qHTS for differential inhibitors of proliferation of Plasmodium falciparum line GB4 (AID 1816); conditions: Potency: Plasmodium falciparum GB4 proliferation inhibition; series mostly up to 28.7 µM;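 note: parasite growth measured after 72 h incubation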; note: potency is the fitted concentration of half-maximal effect;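 for activity change, negative = inhibition: 0% = vehicle DMSO and -100% = reference inhibitor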
[8] = qHTS for differential inhibitors of proliferation of Plasmodium falciparum line 3D7 (AID 1876); note: potency is the fitted concentration of half-maximal effect; conditions: P. falciparum 3D7 proliferation inhibition; series mostly up to 28.7 µM
[9] = qHTS for differential inhibitors of proliferation of Plasmodium falciparum line D10 (AID 1877); conditions: series mostly up to 28.7 µM;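 note: parasites grown with compound for 72 h before DNA staining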; note: potency is the fitted concentration of half-maximal effect;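 for activity change, negative = inhibition: plate controls were vehicle wells for no effect and reference inhibitor wells for full effect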
[10] = qHTS for differential inhibitors of proliferation of Plasmodium falciparum line Dd2 (AID 1882); conditions: Potency: Plasmodium falciparum Dd2 proliferation inhibition; series mostly up to 28.7 µM; note: nearly all actives have a fitted effect of over 65% in size; note: potency is the fitted concentration of half-maximal effect;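 for activity change, negative = inhibition: plate controls were DMSO vehicle for no effect and 0.29 µM artemisinin for full effect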
Method in brief: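 SYBR Green DNA fluorescence (ex 485, em 535 nm) after overnight lysis quantifies parasite growth; compound exposure lasted 72 h at 37 C on infected red cells at 2.5% hematocrit, 0.3% parasitemia (final). Artemisinin 0.29 uM and vehicle wells define normalization.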

[11] = qHTS for differential inhibitors of proliferation of Plasmodium falciparum line W2 (AID 1883); conditions: Potency: Plasmodium falciparum W2 proliferation inhibition; series mostly up to 28.7 µM;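 note: parasites grown with compound for 72 h before lysis and staining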; note: potency is the fitted concentration of half-maximal effect;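 for activity change, negative = inhibition: 0% = vehicle wells and -100% = control inhibitor wells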
[12] = qHTS for differential inhibitors of proliferation of Plasmodium falciparum line HB3 (AID 1886); conditions: Potency: Plasmodium falciparum HB3 proliferation inhibition; series mostly up to 28.7 µM;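 note: parasites grown with compound for 72 h before SYBR Green readout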; note: potency is the fitted concentration of half-maximal effect;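 for activity change, negative = inhibition: plate controls were vehicle for no effect and reference inhibitor for full effect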
[13] = qHTS Assay for Modulators of Human Peripheral Myelin Protein 22 (PMP22) Expression/Activity (AID 1967; active = well fitted curve in the direction sought with a large enough effect in the signal ratio; the % refers to the signal ratio;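 note: 0% = untreated cells and 100% end not stated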); conditions: Cell-based PMP22 reporter, dual-color luciferase ratio, 0% = compound-free control cells, mouse Pmp22 promoter in mouse Schwann cells; series mostly up to 115 µM
Method in brief: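 Readout is the corrected green/red luminescence ratio after 24 h compound exposure, normalised to untreated cells (0%). Engineered MSC80 mouse Schwann cells express green luciferase from the mouse Pmp22 promoter and red luciferase from EF-alpha as internal control.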

[14] = measured here: cell count channel max response
[15] = measured here: lipid channel max response

Chain of DNA repair nuclease/redox regulator APEX1 (Homo sapiens) (P27695 whole entry, looked up): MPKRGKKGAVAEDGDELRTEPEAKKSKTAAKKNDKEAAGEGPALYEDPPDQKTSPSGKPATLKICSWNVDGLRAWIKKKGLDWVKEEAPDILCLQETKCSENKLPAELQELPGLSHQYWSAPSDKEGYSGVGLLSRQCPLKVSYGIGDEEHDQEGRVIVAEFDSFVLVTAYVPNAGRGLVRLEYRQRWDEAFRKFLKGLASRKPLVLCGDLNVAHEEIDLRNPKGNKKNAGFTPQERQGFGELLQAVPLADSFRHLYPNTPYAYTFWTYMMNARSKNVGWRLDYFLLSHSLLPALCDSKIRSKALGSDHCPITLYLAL

With `CCCCc1nc(Cl)c(CO)n1Cc1ccc(-c2ccccc2-c2nn[nH]n2)cc1` the activity change, negative = inhibition ([1]; at 57.5 µM (top of the series)) was 9.33% (inactive), the max response [1, 14] was 13.8% and the max response [1, 15] was 25.7%.
With `COc1c2occc2c(OC)c2c(=O)cc(C)oc12` the activity change, negative = inhibition ([1]; at 25.7 µM (top of the series)) was 2.26% (inactive), the max response [1, 14] was 3.81% and the max response [1, 15] was 5.65%.
With `OCc1ccccc1O` the activity change, negative = inhibition ([1]; at 57.5 µM (top of the series)) was 1.86% (inactive), the max response [1, 14] was -8.44% and the max response [1, 15] was 0.187%.
In the case of `CCC(NC(C)C)C(O)c1ccc(O)c(O)c1` (stereo unspecified), the outcome [2] is reported as “inactive”, the activity change, negative = inhibition ([1]; at 57.5 µM (top of the series)) is reported as 1.71% (inactive) and the max response [1, 14] is reported as 7.27%. For the same molecule, the max response [1, 15] was 6.31%, the Potency [3] was “inactive” and the outcome [4] was “inactive”. The outcome [5] was “inactive”, the Potency [6] was 11.2 µM (active) and the Potency [7] was 12.6 µM (active). For the same molecule, the Potency [8] was 12.6 µM (active), the Potency [9] was 12.6 µM (active) and the Potency [10] was 7.08 µM (active). The Potency [11] was 8.91 µM (active), the Potency [12] was 8.91 µM (active) and the outcome [13] was “inactive”.
For `O=C(COc1ccc(Cl)cc1)N1CCN(Cc2ccc3c(c2)OCO3)CC1`, the activity change, negative = inhibition ([1]; at 25.7 µM (top of the series)) was 1.24% (inactive), the max response [1, 14] was -6.27% and the max response [1, 15] was -4.72%.
In the case of `CC(C)(C(=O)c1cccnc1)c1cccnc1`, the activity change, negative = inhibition ([1]; at 25.7 µM (top of the series)) is reported as -6.04% (inactive), the max response [1, 14] is reported as -12.6% and the max response [1, 15] is reported as -17.9%.
For `COC(=O)[C@H]1[C@H]2C[C@H]3c4[nH]c5ccccc5c4CCN3C[C@H]2CC[C@@H]1O`, the outcome [2] was “inactive”, the Potency [3] was “inactive” and the outcome [4] was “inactive”. The outcome [5] was “inactive”, the Potency [8] was “inactive” and the Potency [9] was “inactive”. For the same molecule, the Potency [10] was “inactive” and the Potency [12] was “inactive”.
For `CC(C)(CO)[C@@H](O)C(=O)NCCCO`, the activity change, negative = inhibition ([1]; at 57.5 µM (top of the series)) was 2.51% (inactive), the max response [1, 14] was 21.8% and the max response [1, 15] was 22.3%.
For `O=C(CCCN1CCC(O)(c2ccc(Br)cc2)CC1)c1ccc(F)cc1`, the activity change, negative = inhibition ([1]; at 25.7 µM (top of the series)) was -4.42% (inactive), the max response [1, 14] was -5.85% and the max response [1, 15] was -9.42%.
In the case of `CC1(C)CCC(NC(=O)[C@@H](N)CCC(=O)O)CC1`, the outcome [2] is reported as “inactive”, the Potency [3] is reported as “inactive” and the outcome [4] is reported as “inactive”. The outcome [5] was “inactive”, the Potency [6] was “inactive” and the Potency [7] was “inactive”. The Potency [8] was “inactive”, the Potency [9] was “inactive” and the Potency [10] was “inactive”. For the same molecule, the Potency [11] was “inactive”, the Potency [12] was “inactive” and the outcome [13] was “inactive”.
